Records with an inconclusive call do not appear. Unmarked numbers belong to inactive results. The source made the active and inactive calls. Calls come from the whole dose curve; as a rule, active = well fitted curve in the direction sought with a large enough effect; inconclusive = small, poorly fitted or top-dose-only effect, or another doubt; inactive = no such curve, though single readings can be large; an effect the other way counts as inactive or inconclusive. Where a SMILES comes first, the peptide text is derived from it. Bridges are numbered along the chain shown (N, C = ends). [ ]: non-standard residue; d: D form. hArg = N=C(N)NCCCC[C@H](N)C(=O)O; Mpa = O=C(O)CCS

The target of assay [1] is Cytochrome P450 3A7 (Homo sapiens) (UniProt P24462). Nature of the assay: Cytochrome P450 family 3 subfamily A member 7 (CYP3A7) small molecule antagonists: luciferase biochemical qHTS assay (AID 1963596). Note: % is set by controls: 0 for no effect and ±100 for the full control effect; nearly all actives have a fitted effect of over 40% in size. An outline of the steps:
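Biochemical CYP3A7 activity measured with P450-Glo system: luciferin formed from proluciferin substrate in NADPH-driven reaction (1 h, room temperature) after 10 min compound preincubation. Signal in relative luminescence units.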
In general terms: In qHTS, concentration-response curves come from the screen itself.

Assay [2] is described as follows: Cellular viability qHTS for adrenocortical cancer (ACC) cell line SW-13 (AID 1963989).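 For activity (max response): cells grown in serum-free medium with ITS supplement; % is set by controls: 0 for no effect and ±100 for the full control effect.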 Note: nearly all actives have a fitted effect of over 65% in size. Note: potency is the fitted concentration of half-maximal effect. To be noted: SW-13 ACC cells viability, CellTiter-Glo, 48 h; activity (max response): active compounds read low. Summed up: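 SW-13 cells in ITS-supplemented serum-free DMEM were plated overnight, then exposed for 48 h at 37C to compound titrations (up to 46 uM final). Viability was read by CellTiter-Glo luminescence; four-parameter logistic fits gave IC50 and efficacy.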

Assay [3] in a line: Cellular viability qHTS for adrenocortical cancer (ACC) cell line NCI-H295R (AID 1963990). Note: nearly all actives have a fitted effect of over 60% in size. Note: potency is the fitted concentration of half-maximal effect. An outline of the steps: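 Luminescent ATP read-out (CellTiter-Glo, 20 min RT) after 48 h drug exposure of NCI-H295R cells; a titration up to 46 uM final. Data normalized to doxorubicin (100% inhibition) and DMSO (0%); 4-parameter fit gives IC50, max response.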

Chain of Cytochrome P450 3A7 (Homo sapiens) (P24462 whole entry, looked up): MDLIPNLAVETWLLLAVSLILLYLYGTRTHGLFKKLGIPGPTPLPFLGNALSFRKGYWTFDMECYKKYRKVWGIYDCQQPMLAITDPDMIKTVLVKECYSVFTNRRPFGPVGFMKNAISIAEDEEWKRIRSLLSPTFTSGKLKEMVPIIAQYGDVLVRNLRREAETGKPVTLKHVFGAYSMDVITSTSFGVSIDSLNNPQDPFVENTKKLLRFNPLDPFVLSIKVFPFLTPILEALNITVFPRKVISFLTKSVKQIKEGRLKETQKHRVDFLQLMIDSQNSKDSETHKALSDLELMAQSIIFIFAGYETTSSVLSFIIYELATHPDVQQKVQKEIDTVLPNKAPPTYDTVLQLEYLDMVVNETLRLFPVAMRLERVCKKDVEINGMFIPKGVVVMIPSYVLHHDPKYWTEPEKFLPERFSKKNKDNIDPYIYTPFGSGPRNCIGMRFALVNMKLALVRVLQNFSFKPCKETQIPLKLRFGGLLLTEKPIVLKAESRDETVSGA

With `Nc1ncnc(Nc2ccccc2)n1`, the Potency result in assay [1] and in assay [3] was “inactive” each time. In addition, the activity (max response) in assay [2] was 3.3%.
As for `CC(=O)OCC(=O)[C@@]1(OC(C)=O)[C@@H](C)C[C@H]2[C@@H]3C[C@H](F)C4=CC(=O)C=C[C@]4(C)[C@@]3(F)[C@@H](O)C[C@@]21C`, the Potency result in assay [1] and in assay [3] was “inactive” each time. In assay [2], the activity (max response) was 3.57%.
As for `CCCCCCCCCCCCCCC[C@H](O)[C@@H](N)CO`, the Potency entry in assay [1] and in assay [3] was “inactive” each time. In assay [2], the activity (max response) is 1.16%.
For `COC(=O)N[C@@H](C)CNc1nccc(-c2cn(C(C)C)nc2-c2cc(Cl)cc(NS(C)(=O)=O)c2F)n1`, the Potency entry in assay [1] and in assay [3] was “inactive” throughout. Further, in assay [2], the activity (max response) is -16%.
Turning to `CN1C(=O)c2ccccc2C1=O`, the Potency entry in assay [1] and in assay [3] was “inactive” in each case. Further, the activity (max response) in assay [2] is -9.75%.
For the molecule `NCCNC(=O)c1ccc(Cl)cn1`, the Potency result in assay [1] and in assay [3] was “inactive” each time. Also, the activity (max response) in assay [2] is -2.26%.
For the molecule `CC(=O)Nc1c(I)c(NC(C)=O)c(I)c(C(=O)O)c1I`, the Potency entry in assay [1] and in assay [3] was “inactive” each time. Further, the activity (max response) in assay [2] was 2.04%.
`CC(=O)N[C@H]1[C@H]([C@H](O)[C@H](O)CO)OC(C(=O)O)=C[C@@H]1N=C(N)N`: the Potency result in assay [1] and in assay [3] was “inactive” throughout. Moreover, the activity (max response) in assay [2] was -7.79%.
With `Cc1c(N(C)CS(=O)(=O)O)c(=O)n(-c2ccccc2)n1C`, the Potency result in assay [1] and in assay [3] was “inactive” in each case. Besides, in assay [2], the activity (max response) is 3.83%.
Consider `CC(C)C(=O)Nc1cccc(C(F)(F)F)c1`, for which the Potency result in assay [1] and in assay [3] was “inactive” throughout. For the same molecule, the activity (max response) in assay [2] is 14.2%.
With `CCNCc1nc2c(N)nc3ccccc3c2n1CC(C)(C)O`, the Potency entry in assay [1] and in assay [3] was “inactive” each time.
Turning to `COc1ccccc1OCC1CNC(=O)O1` (stereo not drawn), the Potency result in assay [1] and in assay [3] was “inactive” throughout. Besides, the activity (max response) in assay [2] is 12.9%.
With `NC(=O)[C@@H]1CSSCCC(=O)N[C@@H](CCCCN=C(N)N)C(=O)NCC(=O)N[C@@H](CC(=O)O)C(=O)N[C@@H](Cc2c[nH]c3ccccc23)C(=O)N2CCC[C@H]2C(=O)N1` ([Mpa][hArg]GDWPC-NH2; disulfide 1-7), the Potency result in assay [1] and in assay [3] was “inactive” throughout. Moreover, the activity (max response) in assay [2] is 17.5%.
Regarding `Cc1cccc(C(=O)O)c1O`, the Potency result in assay [1] and in assay [3] was “inactive” in each case. Also, the activity (max response) in assay [2] was 14.1%.
Turning to `Cc1ccc(C(=O)C(C)CN2CCCCC2)cc1` (stereo not drawn), the Potency entry in assay [1] and in assay [3] was “inactive” throughout. Further, the activity (max response) in assay [2] was -5.23%.
Turning to `O=C1c2cccc3c2[C@H](CCC3)CN1[C@@H]1CN2CCC1CC2`, the Potency result in assay [1] and in assay [3] was “inactive” each time. Besides, the activity (max response) in assay [2] is -4.45%.
Consider `CC(N)CCCC(C)(C)O` (stereo not drawn), for which the Potency result in assay [1] and in assay [3] was “inactive” each time. In addition, the activity (max response) in assay [2] is 18.8%.
In the case of `CCN1CC(CCN2CCOCC2)C(c2ccccc2)(c2ccccc2)C1=O` (stereo not drawn), the Potency entry in assay [1] and in assay [3] was “inactive” each time. Further, the activity (max response) in assay [2] was 1.41%.
Regarding `NCCO`, the Potency entry in assay [1] and in assay [3] was “inactive” in each case. Further, the activity (max response) in assay [2] was 7.88%.
For the molecule `Cc1nc([N+](=O)[O-])cn1-c1ccc([N+](=O)[O-])cc1`, the Potency entry in assay [1] and in assay [3] was “inactive” each time. In assay [2], the activity (max response) is -2.45%.
Consider `C=CCN1C[C@H](C(=O)N(CCCN(C)C)C(=O)NCC)C[C@@H]2c3cccc4[nH]cc(c34)C[C@H]21`, for which the Potency entry in assay [1] and in assay [3] was “inactive” throughout. The activity (max response) in assay [2] was 3.88%.
In the case of `CC(=O)O[C@H]1C[C@@H]2CC[C@@H]3[C@H](CC[C@@]4(C)[C@H]3C[C@H]([N+]3(C)CCCCC3)[C@@H]4OC(C)=O)[C@@]2(C)C[C@@H]1N1CCCCC1`, the Potency result in assay [1] and in assay [3] was “inactive” each time. Moreover, in assay [2], the activity (max response) was 0.69%.
Consider `Oc1c(Br)cc(Br)c2cccnc12`, for which the Potency result in assay [1] is “inactive”. The Potency was 4.61 µM (active) in assay [2] and 1.64 µM (active) in assay [3].
On to `COc1cc(C(=O)N2CCOCC2)cc(OC)c1OC`, for which the Potency result in assay [1] and in assay [3] was “inactive” in each case. For the same molecule, the activity (max response) in assay [2] was 1.89%.
On to `CCOC(=O)c1ccc(O)cc1`, for which the Potency result in assay [1] and in assay [3] was “inactive” throughout. The activity (max response) in assay [2] was 9.4%.
In the case of `C[N+]12CCC(CC1)C(OC(=O)C(O)(c1ccccc1)c1ccccc1)C2` (stereo not drawn), the Potency entry in assay [1] and in assay [3] was “inactive” each time. The activity (max response) in assay [2] is -2.73%.
Regarding `OCC(O)CS` (stereo not drawn), the Potency entry in assay [1] and in assay [3] was “inactive” throughout. Moreover, the activity (max response) in assay [2] is 8.13%.
Take `CO/N=C(/C(=O)N[C@@H]1C(=O)N2C(C(=O)O)=C(Cn3nnc(C)n3)CS[C@H]12)c1csc(N)n1`: the Potency entry in assay [1] and in assay [3] was “inactive” in each case.
For `OC[C@H]1O[C@@H](Oc2ccc(O)cc2)[C@H](O)[C@@H](O)[C@@H]1O`, the Potency entry in assay [1] and in assay [3] was “inactive” throughout. Besides, the activity (max response) in assay [2] was -0.0454%.
Turning to `CCN1CCC[C@H]1CNC(=O)c1c(O)c(Cl)cc(Cl)c1OC`, the Potency result in assay [1] and in assay [3] was “inactive” throughout. Moreover, the activity (max response) in assay [2] was 8.2%.

The values above are taken from PubChem BioAssay (NCATS).
